From PubChem BioAssay (NCI)
About 83,000 compounds went through this panel and 20% of them were active in at least one assay; those are over-represented in the sample as a whole.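 Testing used 96-well plates and a 48-hour single-concentration exposure. Example: -40 means 40% of the starting cells died.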 Unmarked numbers belong to inactive results. Activity calls are given as the source filed them. How the source made its calls: active means growth percent below 10; inactive means the rest.

Key:
Assay in all cases: NCI-60 one-dose screen, 48 h (100 = growth as untreated, 0 = no growth, -100 = all killed)
Details in all cases: 10 µM unless noted
[1] = tested on: SK-MEL-2 melanoma
[2] = tested on: EKVX NSCLC
[3] = tested on: SN12C renal
[4] = tested on: UO-31 renal
[5] = tested on: TK-10 renal
[6] = tested on: ACHN renal
[7] = tested on: CAKI-1 renal
[8] = tested on: A498 renal
[9] = tested on: CCRF-CEM leukemia
[10] = tested on: MOLT-4 leukemia
[11] = tested on: OVCAR-5 ovarian
[12] = tested on: SK-OV-3 ovarian
[13] = tested on: IGROV1 ovarian
[14] = tested on: OVCAR-3 ovarian
[15] = tested on: HS 578T breast
[16] = tested on: NCI/ADR-RES ovarian
[17] = tested on: SR leukemia
[18] = tested on: OVCAR-8 ovarian
[19] = tested on: OVCAR-4 ovarian
[20] = tested on: RPMI-8226 leukemia

SMILES | growth [1] | growth [2] | growth [3] | growth [4] | growth [5] | growth [6] | growth [7] | growth [8] | growth [9] | growth [10] | growth [11] | growth [12] | growth [13] | growth [14] | growth [15] | growth [16] | growth [17] | growth [18] | growth [19] | growth [20]
NC(N)=N/N=C/c1ccc(Cl)cc1 | 95.9% | 64.2% | 94.9% | 73.3% | 84.9% | 91.8% | 34% | 68.2% | 71% | 53.9% | 89.6% | 76.5% | 97.6% | 56.8% | 75.4% | 79.9% | – | – | – | –
C=CCN(CC#N)CC=C | 117% | 100% | 102% | 92.4% | 103% | 109% | 107% | 112% | – | 102% | 102% | 116% | 120% | 119% | 121% | 115% | 93.2% | 100% | – | –
CS(=O)(=O)c1ccc(C(=O)Nc2ccc(Cl)c(-c3ccccn3)c2)c(Cl)c1 | -6.37% (active) | 23.5% | 28.2% | 24.6% | 11.9% | 27.9% | -17.6% (active) | 6.2% (active) | – | 11.5% | 33.6% | 19.2% | 25.2% | -11.1% (active) | 51.1% | 11.1% | 9.7% (active) | 23.3% | 26.8% | –
CC(C)(C)c1ccc(C(=O)Nc2sc3cc(O)ccc3c2C(N)=O)cc1 | 114% | 94.6% | 78% | 65.6% | 133% | 74.1% | 77.3% | 107% | 50% | – | 99.3% | 115% | 57.9% | 90.8% | 96.1% | 71.7% | 33.7% | 81.2% | 72.1% | 5.05% (active)
O=S(=O)(Nc1ccc2ccccc2c1)N1CCCCC1 | 8.41% (active) | 81% | 81.9% | 25% | 86.8% | 63.7% | 44% | 27% | – | 64.5% | 79.1% | 52% | 36.3% | 53.2% | 47.5% | 6.41% (active) | 38.1% | 68.2% | 85.1% | 82.4%
CC1=CCC2C1CC=C(C)C(CC[C@H]1[C@@](C)(O)CCC3OC(C)(C)[C@H](OC(=O)c4ccccc4)CC[C@@]31C)C2(C)C (some centres undefined) | 81.3% | 69.6% | 80.6% | 80.8% | 97.5% | 94.1% | 67.7% | 110% | 99.6% | – | 100% | 93.8% | 102% | 72.8% | 110% | 95% | – | 87.4% | 71.5% | –
S=C(Nc1ccc(Cl)cc1)Nc1ccc(Cl)cc1 (tested in a mixture with another compound) | -32.7% (active) | -4.98% (active) | 11.1% | -5.47% (active) | 1.45% (active) | 3.54% (active) | -20.3% (active) | -8.63% (active) | – | 15.3% | 12.5% | -0.571% (active) | 16.2% | 5.45% (active) | 17.4% | – | 5.29% (active) | 1.13% (active) | 10.5% | 9.87% (active)
Clc1ccc(-c2cnc3c(-c4ccnc(N5CCNCC5)c4)cnn3c2)cc1 | -57.4% (active) | 80.8% | 10.9% | -42.6% (active) | 1.85% (active) | -0.355% (active) | – | 92.2% | 0.88% (active) | -5.54% (active) | -21.2% (active) | 85.2% | – | -14.6% (active) | – | -0.0998% (active) | -0.57% (active) | 1.08% (active) | -60.9% (active) | -39% (active)
O=C(Nc1cccc(-n2ccc3c(NC(=O)c4ccccc4)nccc32)c1)c1ccc(N2CCOCC2)c(C(F)(F)F)c1 | 13.4% | 45.5% | 34% | 5% (active) | 6.82% (active) | 24.2% | – | 21.9% | 15.7% | 17.4% | 41.1% | -6.21% (active) | 8.99% (active) | 26.9% | 55.5% | 14.3% | 2.76% (active) | 16.3% | 51.7% | –
